Only a selection was taken, and hits are over-represented in it overall.
14-3-3g Raf = modulators of human 14-3-3 gamma - Raf peptide interaction | FP, 14-3-3gamma / TMR-pS259-Raf peptide binding | inhibition, % at 40 µM | P61981 | hit rate 0.19% among 160,000 | AID 422; in the data active = inhibition above about 30%;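 note: 0% = protein plus tracer without compound and 100% = blank with tracer alone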
Target sequence (P61981 whole entry, looked up): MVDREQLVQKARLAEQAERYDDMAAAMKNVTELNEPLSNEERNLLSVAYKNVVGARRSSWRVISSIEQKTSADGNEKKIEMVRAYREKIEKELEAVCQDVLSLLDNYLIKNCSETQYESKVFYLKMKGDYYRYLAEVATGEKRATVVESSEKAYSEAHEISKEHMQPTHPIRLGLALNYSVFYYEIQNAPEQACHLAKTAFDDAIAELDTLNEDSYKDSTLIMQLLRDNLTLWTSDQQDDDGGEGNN
An asterisk follows results filed as active; ! = repeats disagree.

SMILES	14-3-3g Raf
Cc1cc(NS(=O)(=O)c2ccc(NC(=O)CCC(=O)O)cc2)no1	37*
Oc1c(-c2ccc(F)cc2)c2nc3ccccc3nc2c2ccccc12	53*
CSC1=NC(=Cc2ccc(N(C)C)cc2)C(=O)S1	125*
O=C(Nc1cnc2ccccc2c1)c1ccc(Br)o1	0
Cc1cccc(C(=O)Nc2cccc(NC(=O)c3ccc(F)cc3)c2)c1	2
COC(=O)c1ccc(C2Oc3ccccc3C3=C2C(c2ccccc2F)n2ncnc2N3)cc1 (centres undefined)	3
Clc1ccc(CSc2nnc3c(n2)OC(c2ccncc2)Nc2ccccc2-3)cc1 (centres undefined)	-47
Cc1ccccc1NC(=O)C1CCCN(S(=O)(=O)c2cccc3nsnc23)C1 (centres undefined)	2
Nc1cc(S(=O)(=O)c2ccc(Br)c(N)c2)ccc1Br	-2
CCc1ccc(C2Nc3ccccc3-c3nnc(SC)nc3O2)cc1 (centres undefined)	149*
O=C(CCc1ccccc1)Nc1c2c(nn1-c1ccc([N+](=O)[O-])cc1)CS(=O)(=O)C2	-6
Cc1ccccc1Nc1ccc2noc3c2c1C(=O)c1ccccc1-3	-223
Cc1ccc2nc(C)cc(OCC(=O)O)c2c1	-6
CN(c1ccc(Br)cc1)S(=O)(=O)c1ccc2[nH]cc(C(=O)NCc3ccccn3)c(=O)c2c1	147*
COc1ccccc1N=Cc1c(O)c(C(=O)Nc2ccccc2)cc2ccccc12	13
CC(=O)Nc1ccccc1C(=O)C(=O)Nc1cccc(C(=O)O)c1	5
COc1ccccc1-n1cnc2cc(C(=O)NCc3ccccc3Cl)ccc21	-105
O=C(c1ccc(F)cc1)N1CCC(O)(c2cccnc2)CC1	-1
Cc1cc(C)cc(NC(=O)CSC2=NN3CCCC(=O)N=C3S2)c1	0
CS(=O)(=O)Nc1ccc(C2=NN(S(C)(=O)=O)C(c3ccc(F)cc3)C2)cc1 (centres undefined)	-176
O=c1cc(CNC2CCCCC2)c2ccccc2[nH]1	-10
O=C1c2ccccc2C(=O)c2cc(Br)ccc21	-6
O=C(c1ccc2c(=O)n(CCC3=CCCCC3)c(=S)[nH]c2c1)N1CCN(c2ccccn2)CC1	-1
CCCSc1nnc2c(n1)OC(c1cccs1)Nc1ccc(Br)cc1-2 (centres undefined)	-26
NS(=O)(=O)c1ccc(CCNC(=O)c2cccn3c(=O)c4cc5ccccc5cc4nc23)cc1	91*
SMILES	14-3-3g Raf
CSc1nnc2c(n1)OC(c1ccccc1C)Nc1ccc(Br)cc1-2 (centres undefined)	49*
CCOC(=O)c1ccc(NC(=O)c2ccccc2F)cc1	8
CC1(C)CC(=O)c2sc(N3CCCCC3)nc2C1	1
CCC(=O)N1CCc2cc(S(=O)(=O)N3CCCCC3c3cccnc3)ccc21 (centres undefined)	-20
CCCOc1cccc(C(=O)Nc2ccc(-c3nc4cc(Cl)ccc4o3)cc2)c1	-222
O=C(CN1CCN(Cc2ccccc2Cl)C1=O)NCc1ccccn1	71*
COC(=O)Cn1cc(C(=O)C2CC2)c2ccccc21	50*
CCOC(=O)c1c(C)oc2ccc(N(C(C)=O)S(=O)(=O)c3cccc([N+](=O)[O-])c3)cc12	-2
COc1ccc(-c2oc(NC(=O)C(F)(F)F)c(C#N)c2-c2ccc(OC)cc2)cc1	-7
Cc1cc2c(N)cccc2nn1	44*
CCSc1nnc2c(n1)OC(c1ccc(C(=O)O)cc1)Nc1ccccc1-2 (centres undefined)	3
CCN1C(=O)c2cccc3c(S(=O)(=O)N4CCCC4)ccc1c23	8
CCN(CC)c1nc(-c2ccccc2)c2cc(Cl)ccc2n1	-2
N#CC(C#N)C(C#N)(C#N)C1CCCCC1=O (centres undefined)	142*
Cc1ccc(CSc2nnc3c(n2)OC(c2ccc(C(=O)O)cc2)Nc2ccccc2-3)cc1 (centres undefined)	-11
O=C(O)c1ccc2c(c1)C1C=CCC1C(c1ccncc1)N2 (centres undefined)	-2
Fc1ccccc1C1C=C(c2cccs2)Nc2nnnn21 (centres undefined)	-8
O=C(O)c1ccc2c(c1)C1C=CCC1C(c1ccccn1)N2 (centres undefined)	62*
O=C(CN1C(=O)CSc2ccc(S(=O)(=O)N3CCOCC3)cc21)N1CCN(c2cccc(C(F)(F)F)c2)CC1	-10
COc1cc2c(cc1OC)C(=NC(C)C(=O)O)NC(C)(C)C2 (centres undefined)	4
Cc1cc(C)cc(Oc2coc3cc(OCc4cccc(Cl)c4)ccc3c2=O)c1	-14
O=C(NCc1ccccn1)C1CCN(S(=O)(=O)c2cccs2)CC1	8
O=C(Nc1ccc2oc(-c3ccncc3)nc2c1)c1ccc(Cl)c([N+](=O)[O-])c1	-28
O=C(O)C1C2CCC(C2)C1C(=O)N1CCN(c2ccccc2F)CC1 (centres undefined)	43*
CCCC(=O)c1cn(CC(=O)OC)c2ccccc12	-4
SMILES	14-3-3g Raf
O=C(c1cnc2sccn2c1=O)N1CCN(c2ccccc2)CC1	-3
COc1ccc(NC(=O)c2c(C)c(-c3ccc(C)cc3)nc3ccccc23)cc1	-21
CCCOC(=O)c1ccc(NC(C)=O)cc1	-3
O=C(NC1CCCCCCC1)c1ccc2c(c1)N(Cc1ccc(F)cc1)C(=O)CS2	-3
Cc1ccc(C2(C)NC(=S)N(c3ccccc3)N2)o1 (centres undefined)	-4
Cc1ccc(C(=O)NCCNC(=O)c2ccncc2)cc1	0
Cc1cccc(C)c1N(C)S(=O)(=O)c1ccc2[nH]cc(C(=O)NCc3ccccn3)c(=O)c2c1	44*
CCC(=O)N1CCc2cc(Br)cc(S(=O)(=O)Nc3cc(C(F)(F)F)cc(C(F)(F)F)c3)c21	-7
CSc1nnc2c(n1)OC(C1CC=C(C)CC1C)Nc1ccccc1-2 (centres undefined)	83*
COc1ccc(C=Nc2ccccc2)cc1	-12
CNC(=O)C1CCN(S(=O)(=O)c2ccc(C)cc2)CC1	1
COc1ccc(COC(=O)C2=C(C)NC3=C(C(=O)CCC3)C2c2cc3c(cc2[N+](=O)[O-])OCO3)cc1 (centres undefined)	13
N#Cc1c(NC(=O)c2noc3c2CCc2ccccc2-3)sc2c1CCC2	-39
CCc1ccccc1N(C)S(=O)(=O)c1ccc2[nH]cc(C(=O)NCCc3ccccc3)c(=O)c2c1	-2
O=C1c2cccc3cccc(c23)C(=O)N1c1ccccc1	4
CC(C)c1ccc(C(=O)CC2(O)C(=O)N(CCCC#N)c3ccccc32)cc1 (centres undefined)	-8
CCOC(=O)c1[nH]c2ccccc2c1NC(=O)c1ccc([N+](=O)[O-])cc1	3
Fc1cccc(C2C=C(c3ccc(Cl)cc3)Nc3nnnn32)c1 (centres undefined)	-1
CSc1nnc2c(n1)OC(c1ccc(OCc3ccccc3)cc1)Nc1ccccc1-2 (centres undefined)	33*
C=CCOc1cccc(C2Nc3ccccc3-c3nnc(SC)nc3O2)c1 (centres undefined)	134*
COC(=O)c1ccc2c(c1)NC(=O)CS2	-2
COCCCNC(=O)CN1C(=O)c2ccccc2C1=O	-2
